Source: PubChem BioAssay
In the library only some 3.5% were active in any assay of this set; here they are far more common.
Anthrax LF inh2: Bacillus anthracis LF protease inhibitors, primary screen, biochemical, multiplex microsphere, MLPCN library. actives 0.12% (n = 360,000). Lethal factor (Bacillus anthracis), P15917. multiplex microsphere protease cleavage assay. inhibition, % at 10 µM; also: plate controls were buffer without enzyme for full effect and enzyme alone for no effect
Autofluor counter: flagged as autofluorescent in microsphere protease counterscreen; AID 624483; compound autofluorescence counterscreen, microsphere flow cytometry; active compounds read high; fluorescence intensity (test concentration not listed); actives 3.1% (n = 360,000); in the data active = fluorescence intensity above about 16000; inconclusive = no clear call, values can overlap the other calls
BoNT-F LC inh: BoNT/F light chain protease inhibitors, primary screen, biochemical, flow cytometry, MLPCN library; Multiplex microsphere protease cleavage assay; inhibition, % at 10 µM; actives 0.22% (n = 360,000); in the data active = inhibition above about 35%, passing the limit was not always enough; inconclusive = no clear call, values can overlap the other calls; also: plate controls were buffer without enzyme for full effect and enzyme alone for no effect
BoNT-A LC inh2: BoNT/A light chain protease inhibitors, primary screen, biochemical, flow cytometry, MLPCN library. Botulinum neurotoxin type A light chain protease (Clostridium botulinum A str. ATCC 3502). multiplex microsphere protease substrate cleavage. inhibition, % at 10 µM. AID 588499, 2011. actives 0.17% (n = 360,000); also: plate controls were buffer without enzyme for full effect and enzyme alone for no effect
Starred values were filed as active, the others as inactive; ? = inconclusive. Rule as the data show it, unless noted: active = inhibition above about 30%; inconclusive = no clear call, values can overlap the other calls; inactive = below that.

SMILES	Anthrax LF inh2	Autofluor counter	BoNT-F LC inh	BoNT-A LC inh2
Cc1ccc(C(=O)C(OC(=O)CNC(=O)c2ccc(Cl)cc2)c2ccccc2)cc1 (stereo not drawn)	-0.5	21549*	4.8	?
Cc1ccc(C2=NCC(=O)N(CC(=O)N3CCCCC3)c3sc(C)c(C)c32)cc1	-0.3	23432*	-4.1	?
CC(C)(C)SCCNC(=O)CN(c1ccc(F)c(Cl)c1)S(C)(=O)=O	1.0	23547*	-2.4	0.7
O=C(COC(=O)c1ccccc1Br)Nc1cccnc1Cl	-0.8	5160	-7.5	-3.6
Cc1c(C(=O)Nc2ccc(F)cc2)oc2ccc(S(=O)(=O)N3CCC4(CC3)OCCO4)cc12	-1.0	21736*	4.7	3.9
Cc1[nH]c(=S)c(C#N)c2c1CCCC2	2.8	3389	4.4	0.9
OCC1(Cc2ccccc2)CCN(C2CCN(c3ccc(F)c(F)c3)CC2)CC1	-0.7	2548	-3.5	-1.0
O=C(Nc1ccccc1)c1cc2c(=O)c3ccccc3oc2nc1C(F)(F)F	-4.2	8372	-2.6	0.8
CCN(CC)C(=O)c1csc([C@@H]2O[C@H](CO)[C@H](O)[C@H](O)[C@H]2O)n1	-7.3	3942	-6.9	-0.4
O=C(COC(=O)c1cc(Br)ccc1O)NC12CC3CC(CC(C3)C1)C2	-3.9	3609	3.0	-0.2
CC(C)(C)CC(=O)N1CCN(c2ccc(S(=O)(=O)N3CCOCC3)cc2[N+](=O)[O-])CC1	-1.4	8215	-3.9	-3.7
CN(C(=O)CCS(=O)(=O)c1cc2c(cc1Cl)NC(=O)CO2)C1CCCCC1	-3.9	5739	5.2	0.2
COc1ccc(CC(=O)OCC(=O)NC(=O)NC23CC4CC(CC(C4)C2)C3)cc1	-1.1	24237*	-1.0	-0.9
CC(C)CC(OC(=O)c1nsc(Cl)c1Cl)C(=O)NC1CCCC1 (stereo not drawn)	-1.9	5540	6.9	0.7
CCc1ccccc1NC(=O)COc1cccc(-n2cnnn2)c1	4.2	3834	-21.8	0.5
CC(=O)c1ccc(OCc2nnn(CC(=O)NS(=O)(=O)c3ccc(C)cc3)c2-c2ccccc2)cc1	-3.7	3544	-8.0	-0.5
N#Cc1cnn(-c2ccccc2)c1NC(=O)c1ccccc1F	-8.2	3695	-16.7	-1.4
COc1ccc(-c2noc(C3CCCN(S(=O)(=O)c4cccc(Cl)c4C)C3)n2)cc1OC (stereo not drawn)	-0.5	17219*	-4.1	-2.4
CCOc1ccc(-c2c(=O)n(OCc3ccccn3)c3ccccc3[n+]2[O-])cc1	0.3	22653*	1.0	1.3
CC(NS(=O)(=O)c1ccc2c(c1)CC(=O)N2C)c1ccccc1 (stereo not drawn)	-2.4	3751	-11.4	-3.6
COCCNC(=O)C1(C)CCCN(C(=O)c2ccc3snnc3c2)C1 (stereo not drawn)	-9.5	4063	2.4	0.0
CCOC(=O)N1CCN(C(=O)c2ccc(N(Cc3ccc(C)cc3)S(C)(=O)=O)cc2)CC1	-3.0	23851*	-2.0	-2.2
Cc1nc2c(-c3ccccc3)c(C)nn2c(C)c1CCC(=O)N1CCC2(CC1)OCCO2	?	?	61.8*	?
COc1ccc(-c2nc3ccccn3c2Cl)cc1	1.7	3253	1.0	-1.0
CCOC(=O)c1cccnc1SCC(=O)NCc1ccccc1	-1.9	19817*	0.6	0.7
SMILES	Anthrax LF inh2	Autofluor counter	BoNT-F LC inh	BoNT-A LC inh2
COc1cc(-c2cn[nH]c2N)cc(OC)c1OC	0.6	21444*	-4.7	?
C=CCN(C(=O)c1csnn1)C(C(=O)NC1CCCC1)c1ccc(OC)cc1 (stereo not drawn)	-7.8	3763	-19.7	-0.1
CCc1ccc(C(=O)CCC(=O)Nc2cccc(S(=O)(=O)N3CCCCC3)c2)cc1	2.7	4333	?	5.1
CC(=O)OCC1OC(n2c(S)c(C#N)c(-c3ccccc3)c(C#N)c2=O)C(OC(C)=O)C(OC(C)=O)C1OC(C)=O (stereo not drawn)	-7.8	3248	-4.7	0.0
O=C(COC(=O)c1cnccn1)NCCc1ccccc1	-14.0	?	0.7	0.4
CCCCn1c(N)c(N(CC)C(=O)C2CCN(C(=O)c3ccccc3C)CC2)c(=O)[nH]c1=O	1.4	3994	-3.0	-0.5
O=C(NC(=S)Nc1ccc2c(c1)OCO2)c1ccc(Cl)cc1	-0.2	2408	-18.7	-1.8
O=C(Nc1ccccc1-c1nc2ccccc2s1)c1ccco1	-3.3	3130	-4.7	-0.1
Cc1ccc(S(=O)(=O)Nn2c(O)c(C=C3N=c4ccccc4=N3)sc2=S)cc1	6.3	5052	-4.7	8.5
CC1CN(c2nc3ccccc3nc2SCC(=O)Nc2cccc(C(F)(F)F)c2)CC(C)O1 (stereo not drawn)	-2.3	4728	1.0	2.8
Cc1cc(NC(=O)Cn2cc(C(F)(F)F)cc(Cl)c2=O)no1	-0.2	21524*	-4.6	?
Cc1ccc(NC2=CC(=O)C(=O)c3ccccc32)cc1	-1.5	16510*	-5.1	-0.7
CCCCc1cc(=O)oc2c(CN(C)C)c(O)c(Cl)cc12	-1.6	23705*	-3.3	-0.4
CCOc1ccc(NC(=O)CSc2nc3[nH]ncc3c(=O)n2-c2ccccc2OC)cc1	-7.4	7316	-6.4	0.3
CCn1nc(CCC(=O)O)c2ccccc2c1=O	-1.3	22340*	3.1	2.7
CC(NC(=O)CSc1ncnc2nc[nH]c12)c1ccccc1 (stereo not drawn)	-5.6	21770*	4.0	1.2
Cc1ccc(/C(N)=N/OC(=O)CCC2CCCCC2)cc1	-2.3	16562*	-5.3	-1.6
CCOC(=O)N1CCN(S(=O)(=O)c2ccc(F)c(C(=O)Nc3cc(C)cc(C)c3)c2)CC1	-2.8	22579*	3.0	2.3
CCn1c(CNC(=O)c2cccs2)nnc1SCC(=O)Nc1ccc(Cl)cc1	-4.9	17189*	-4.6	-1.7
Cc1nnc(SCCn2c(N3CCC(C)CC3)nc3c2c(=O)[nH]c(=O)n3C)s1	-0.2	16118	2.6	1.9
O=C(NC1(C(F)(F)F)NC(=O)N(c2ccc(F)c(Cl)c2)C1=O)c1ccncc1 (stereo not drawn)	-4.2	23968*	-1.5	-3.0
O=C(CCC1COc2ccccc2O1)NC1CCCCC1 (stereo not drawn)	0.4	23549*	1.9	-0.4
CCCn1nnnc1NCc1ccc(N2CCCC2)cc1	-3.3	17311*	-12.9	9.5
CC(=O)N(C)c1ccc(NC(=O)Cc2cccs2)cc1	8.3	4018	-4.7	2.3
CCOC(=O)c1c(-c2ccccc2)nc2ccc(C)cn12	2.2	19967*	0.4	?
SMILES	Anthrax LF inh2	Autofluor counter	BoNT-F LC inh	BoNT-A LC inh2
CC(C)(C)C1CCCCC1NC(=O)c1ccncc1 (stereo not drawn)	15.1	3432	-18.9	0.8
COC(=O)c1cc2c(C)c(C)c3ccccn3c-2c1C(=O)OC	-2.1	3468	0.2	0.6
O=C(NCC1CC1)c1cccc2c1C(=O)c1ccc(N3CCCC3)cc1S2(=O)=O	1.6	4247	-0.6	1.5
Cc1nnc(NC(=O)c2sc3nc(-c4cccs4)cc(C(F)(F)F)c3c2N)s1	10.9	14974	25.7	10.0
CCCCC(CCC(=O)Nc1nccs1)C(=O)O (stereo not drawn)	-2.5	20150*	-0.2	?
COc1ccc(CCNC(=O)c2nonc2N)cc1OC	1.3	20897*	3.6	1.8
